This passage reports Potency results from PubChem BioAssay (Tox21).

Results filed as inconclusive are left out. Entries that show only a call come without a potency. Active and inactive are the calls of the source. Calls come from the whole dose curve; as a rule, active = well fitted inhibition curve with a large enough effect in the signal ratio in the repeat runs (not every such curve was filed as active); inconclusive = weak or mixed curves, or effect the other way; inactive = no such curve, though single readings can be large or run the other way; the % refers to the signal ratio.
Potency is the fitted concentration of half-maximal effect.

Sequence of Vitamin D3 receptor (Homo sapiens) (P11473 whole entry, looked up): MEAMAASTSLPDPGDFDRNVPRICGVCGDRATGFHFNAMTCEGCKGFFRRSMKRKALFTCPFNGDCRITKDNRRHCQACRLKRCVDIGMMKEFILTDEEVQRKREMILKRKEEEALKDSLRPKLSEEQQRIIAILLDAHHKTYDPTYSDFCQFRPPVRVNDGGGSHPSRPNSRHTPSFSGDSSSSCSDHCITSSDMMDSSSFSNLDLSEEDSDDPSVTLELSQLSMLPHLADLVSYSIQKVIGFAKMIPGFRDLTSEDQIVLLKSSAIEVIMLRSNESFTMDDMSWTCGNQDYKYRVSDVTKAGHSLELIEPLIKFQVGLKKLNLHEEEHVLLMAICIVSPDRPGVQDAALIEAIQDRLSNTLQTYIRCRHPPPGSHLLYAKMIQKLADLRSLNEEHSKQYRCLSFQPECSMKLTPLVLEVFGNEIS

The assay deals with Vitamin D3 receptor (Homo sapiens) (UniProt P11473). Briefly: qHTS assay to identify small molecule antagonists of the vitamin D receptor (VDR) signaling pathway (AID 743223). The settings on record: VDR-UAS-bla HEK293T, beta-lactamase FRET ratio, 16 h; series mostly up to 61 µM. From the text:
U.S. Tox21 Program National Center for Advancing Translational Sciences [NCATS] NIH Chemical Genomics Center [NCGC] U.S. Environmental Protection Agency [EPA] National Institutes of Environmental Health Sciences [NIEHS] National Toxicology Program [NTP] U.S. Food and Drug Administration [FDA] Tox21 Assay Overview: The vitamin D receptor (VDR), a member of nuclear hormone receptor superfamily, plays a critical role in calcium homeostasis and bone metabolism. It is also involved in cell differentiation and growth, and thrombogenicity.
Tox21 Assay Protocol Summary: VDR-bla cells were dispensed at 2,000 cells/5 uL of assay medium per well into black wall/clear-bottom 1536-well plates using a Multidrop Combi (Thermo Fisher Scientific, Waltham, MA) dispenser. After the assay plates were incubated at a 37C and 5% CO2 for 4 h, 23 nL of compounds dissolved in DMSO, positive controls or DMSO only was transferred to the assay plate by a Pintool station (Kalypsys, San Diego, CA), followed by addition of 1 uL of 1alpha, 25-Dihydroxy Vitamin D3 (3 nM, final concentration in the wells) using a Bioraptr Flying Reagent Dispenser (FRD) workstation (Beckman Coulter, Indianapolis, IN). The plates were incubated at 37C and 5% CO2 for 16 h, and then 1 uL of LiveBLAzerTM B/G FRET substrate was added using a Bioraptr FRD. The plates were incubated at room temperature for 2 h and fluorescence intensity was measured by an Envision plate reader (PerkinElmer, Shelton, CT).
(In general: qHTS replaces the single test concentration by a dilution series.)
As for `COc1cccc(N)c1`, the Potency result was “inactive”.
Next, `CC(NN)c1ccccc1` (stereo not given): “inactive”; `Oc1ccc(Cl)cc1Sc1cc(Cl)ccc1O`: “inactive”; `c1ccc(CSCc2ccccc2)cc1`: “inactive”.
Consider `CCc1cc(Cc2cc(CC)c(N)c(CC)c2)cc(CC)c1N`, for which the Potency entry is “inactive”.
For `CC(=O)OCC(C)OC(C)=O` (stereo not given), the Potency entry is “inactive”.
On to `C1CCCC1`, for which the Potency result was “inactive”.
On to `O=S1(=O)CC(Cl)(Cl)C(Cl)(Cl)C1`, for which the Potency is 1.74 µM (active).
Turning to `O=C(NO)C1(NS(=O)(=O)c2ccc(Oc3ccc(F)cc3)cc2)CCOCC1`, the Potency result was “inactive”.
`Cc1cc(O)c(C(C)(C)C)cc1C(C)(C)C`: the Potency was 19.5 µM (active).
`OCCCCCCCCCCCCBr`: the Potency result is “inactive”.
Next, `O=C(NOCC1CC1)c1ccc(F)c(F)c1Nc1ccc(I)cc1Cl`: “inactive”.
In the case of `CCCCCCCCCCCCc1ccc(O)cc1`, the Potency was 13.8 µM (active).
Next, `O=C(N/N=C/c1ccccc1O)c1ccncc1`: 19 µM (active).
In the case of `Cc1oc(-c2ccccc2)nc1CCC(=O)c1ccc(CC2SC(=O)NC2=O)cc1` (stereo not given), the Potency result is “inactive”.
On to `CCCCCCCCCCCC(=O)NCCCN(C)C`, for which the Potency was 27.5 µM (active).
Take `C/C(=C(/OCCOc1ccc(Cl)cc1)c1ccc(Cl)cc1Cl)n1ccnc1`: the Potency result was “inactive”.
Take `CCCCCCCCCCn1cc[n+](CCCCCCCCCC)c1C`: the Potency was 19.5 µM (active).
Next, `NNc1nc(-c2ccc([N+](=O)[O-])cc2)cs1`: “inactive”; `CC(C)(C)C(=O)OCOC(=O)[C@@H]1N2C(=O)[C@@H](NC(=O)[C@H](N)c3ccccc3)[C@H]2SC1(C)C`: “inactive”.
On to `COc1ccc(-c2ccc3cc(C(=O)O)ccc3c2)cc1C12CC3CC(CC(C3)C1)C2`, for which the Potency entry was “inactive”.
For `CCC(Cl)C(Cl)C(Cl)CC(Cl)C(Cl)C(C)Cl` (stereo not given) the value was “inactive”.
For `O=C1c2ccccc2Cc2ccccc21` the value was “inactive”; for `Cc1onc(-c2ccccc2Cl)c1C(=O)N[C@@H]1C(=O)N2[C@@H]1SC(C)(C)[C@@H]2C(=O)O`, “inactive”.
For the molecule `CCCCCCCCCCCCCCCC(=O)OC[C@H](O)[C@H]1OC(=O)C(O)=C1O`, the Potency entry is “inactive”.
For `O=Cc1cc(O)ccc1Br`, the Potency entry was “inactive”.
On to `C[n+]1ccn(Cc2ccccc2)c1`, for which the Potency entry was “inactive”.
Consider `Cc1cc(N)c(S(=O)(=O)O)cc1Cl`, for which the Potency entry is “inactive”.
Turning to `CCCCCCCCCCCCCC[P+](CCCC)(CCCC)CCCC` (tested in a mixture with another compound), the Potency entry was “inactive”.
For `COc1cc(/C=C/C(=O)O[C@H]2CC[C@]34C[C@]35CC[C@]3(C)[C@@H]([C@H](C)CCC=C(C)C)CC[C@@]3(C)[C@@H]5CC[C@H]4C2(C)C)ccc1O` the value was “inactive”; for `CCCCC(CC)COP(=O)(O)OCC(CC)CCCC` (stereo not given), “inactive”; for `N=C1N=C(N)c2ccccc21`, “inactive”.
For `C[C@H]1[C@H]2CC[C@H]3[C@@H]4CC=C5C[C@@H](N(C)C)CC[C@]5(C)[C@H]4CC[C@]23CN1C` the value was “inactive”; for `O=[N+]([O-])c1ccccc1Nc1ccccc1`, “inactive”; for `NNc1nc(-c2ccc(N)cc2)cs1`, “inactive”.
Regarding `C/C=C(\C)C(=O)OCc1ccccc1`, the Potency entry is “inactive”.
Next, `Cc1ccc(O)c(C(C)(C)C)c1`: 13.8 µM (active); `C=CC(=O)OCC(CO)(COCC(COC(=O)C=C)(COC(=O)C=C)COC(=O)C=C)COC(=O)C=C`: 2.72 µM (active).
Next, `Nc1ccc2cc(S(=O)(=O)O)cc(O)c2c1N=Nc1ccccc1C(F)(F)F`: “inactive”.
For the molecule `CO[Si](CCCNc1ccccc1)(OC)OC`, the Potency result is “inactive”.
